Compound activity: PubChem BioAssay, The Scripps Research Institute Molecular Screening Center
Compounds with a hit are over-represented: about 2.2% of the library has one in this group of screens.
CHRM4 agonist – agonists of human muscarinic M4 receptor (CHRM4). CHO-K1 hM4/Gqi5, Fluo-8 calcium fluorescence; vehicle 0%, full acetylcholine response 100%. activation, % at 3 µM. 360,000 tested, 0.14% active;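 active = activation above the run mean over all test wells plus 3 SD, cut at about 32% in these data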;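 note: peak over basal fluorescence ratio per well then scaled between controls; 0% = DMSO wells and 100% = acetylcholine at EC100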
M4 PAM – potentiates acetylcholine response at human M4 receptor; P08173; 360,000 tested, 0.4% active; activation, % at 3 µM; CHO-K1 hM4/Gqi5, Fluo-8 calcium fluorescence, ACh EC20; 0% = ACh EC20, 100% = maximal ACh;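 active = activation above its plate's cutoff, the mean activation of sample wells plus 3 SD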
CHRM1 PAM – positive allosteric modulators of human M1 muscarinic receptor; P11229; CHO-K1 hM1, Fluo-8 calcium fluorescence, ACh EC20; 0% = ACh EC20, 100% = maximal ACh; activation, % at 3 µM; 360,000 tested, 0.088% active; AID 588819; in the data active = activation above about 19%, passing the limit was not always enough
Target sequence (P11229 whole entry, looked up): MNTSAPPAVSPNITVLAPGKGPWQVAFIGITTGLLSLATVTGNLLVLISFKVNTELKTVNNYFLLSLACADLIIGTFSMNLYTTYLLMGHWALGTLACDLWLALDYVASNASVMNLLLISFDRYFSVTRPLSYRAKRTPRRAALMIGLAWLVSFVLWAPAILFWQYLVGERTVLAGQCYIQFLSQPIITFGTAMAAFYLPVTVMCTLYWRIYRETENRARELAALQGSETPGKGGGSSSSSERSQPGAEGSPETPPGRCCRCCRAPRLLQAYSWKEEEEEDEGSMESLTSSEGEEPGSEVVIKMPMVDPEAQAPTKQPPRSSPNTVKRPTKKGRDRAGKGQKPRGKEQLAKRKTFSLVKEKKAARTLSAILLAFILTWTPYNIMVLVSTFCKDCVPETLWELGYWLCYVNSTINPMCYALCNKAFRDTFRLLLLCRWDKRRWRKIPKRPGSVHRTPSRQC
M4 antag – blocks acetylcholine activation of human M4 receptor | P08173 | CHO-hM4 cells, ACh EC80, Fluo-8 calcium fluorescence | inhibition, % at 3 µM | 360,000 tested, 0.73% active | AID 624125;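 active = inhibition above its plate's cutoff, the mean inhibition of sample wells plus 3 SD, cut at about 27% in these data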;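 note: 0% = acetylcholine EC80 with DMSO and 100% = DMSO without agonist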
CHRM1 agonist – activates human CHRM1 receptor; P11229; CHO-K1 hM1, Fluo-8 calcium fluorescence, agonist mode; 0% DMSO, 100% acetylcholine EC100; activation, % at 3 µM; 360,000 tested, 0.33% active; AID 588814;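 active = activation above the run's mean compound activation plus 3 SD, cut at about 16% in these data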;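 note: peak over basal fluorescence ratio within a 140 s kinetic read after compound addition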
CHRM1 antagonist – antagonists of human M1 muscarinic receptor; P11229; CHO-K1 hM1, Fluo-8 calcium fluorescence, ACh EC80 antagonist; inhibition, % at 3 µM; 360,000 tested, 1.3% active; AID 588852;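 active = percent inhibition above its own plate's cutoff, namely the mean of that plate's compound wells plus 3 SD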;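 note: peak over basal fluorescence ratio during 140 s after agonist addition; 0% = ACh EC80 plus DMSO and 100% = DMSO alone without agonist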
Starred values were filed as active, the others as inactive.

SMILES	CHRM4 agonist	M4 PAM	CHRM1 PAM	M4 antag	CHRM1 agonist	CHRM1 antagonist
Cc1ccc(NC(=O)C2(C)CCN2C(=O)Cc2ccc(-c3ccccc3)cc2)cc1 (configuration not stated)	5	-6	-15	7	19*	20
CCc1nc2c(OCCOc3ccc(F)cc3)cccn2c1N(C)C(=O)c1ccc(C)cc1	3	1	-28	-17	-10	30
Cc1ccc(CN2C(=O)C(CC(C)C)Nc3ncnc(N4CCN(c5ccccn5)CC4)c32)cc1 (configuration not stated)	6	-10	-29	8	-11	34*
CC(C)(C)NC(=O)Cn1cc(C#N)c2cc(Br)ccc21	2	3	8	-5	2	-4
COC(=O)c1sccc1NC(=O)c1cc(-c2cc(C)ccc2C)nc2ccccc12	0	4	-1	3	-4	2
CCSc1ccc2c(c1)N(CCCN1CCN(C)CC1)c1ccccc1S2	13	-15	-19	13	-6	22
CCN1CCc2c(OCC(=O)Nc3ccc(C)cc3)cccc2C1=O	5	4	3	-11	0	-7
Cn1cc(C(=O)c2cccc(Cl)c2)cc1C#N	6	26*	8	6	0	5
CCN(CC)C(=O)c1ccc(COc2ccc(Cl)c(C)c2)o1	12	-10	-10	21	4	32*
C[C@H](CO)N1C[C@H](C)[C@H](CN(C)S(=O)(=O)c2ccccc2)Oc2ccc(NC(=O)NC3CCCCC3)cc2CC1=O	0	-17	-10	99*	-11	21
Cc1ccc(C)c(-c2cc(C(=O)Nc3nccs3)c3ccccc3n2)c1	9	-22	-12	26	-3	33*
COc1ccc(CNC(=O)Nc2nc(C(N)Cc3ccc(Cl)cc3)cs2)cc1 (configuration not stated)	28	-4	2	33*	10	11
CN(C)CCCNC(=O)N1c2ccccc2Sc2ccccc21	1	-16	-28	97*	-11	100*
CCOC(=O)C1(Cc2ccc(Cl)cc2)CCN(C(C)Cc2ccc(O)c(OC)c2)CC1 (configuration not stated)	12	-12	-17	17	-5	39*
O=C(Nc1ccc2c(c1)OCCO2)C(C1CC1)N1CCN(C/C=C/c2ccccc2)CC1 (configuration not stated)	3	-8	-6	-1	-5	-14
CCOc1ccc(C2C(C#N)=C(N)SC(N)=C2C#N)c(OCC)c1	7	-9	-3	1	18*	3
CCOC(=O)c1c(C)noc1CP(=O)(c1ccccc1)c1ccccc1	1	18*	7	-3	-3	-11
O=C(COc1cccnc1[N+](=O)[O-])Nc1c(Cl)cccc1Cl	1	3	4	-5	-2	-7
COc1ccc2c(c1)Cc1sc(NC(=O)c3ccco3)nc1-2	2	27*	4	-14	-2	-10
CCCCNC(=O)c1ccc2c(c1)N(CC)C(=O)c1ccccc1S2(=O)=O	18	-12	-18	8	-4	33*
CN1CCN(C2Cc3ccc(F)cc3Sc3cc(F)c(Cl)cc32)CC1 (configuration not stated)	10	-12	-14	24	-6	29
Cc1c(C(=O)N2CCN(c3ccccc3)CC2)oc2c1C(=O)CC(C)(C)C2	19	-10	-15	2	0	30*
CCN(CC)CCN(C(=O)c1ccc2ccccc2c1)c1nc2ccc(OC)cc2s1	0	5	4	0	-6	-1
COc1cc(/C=C2\SC(=S)N(Nc3ncc(C(F)(F)F)cc3Cl)C2=O)ccc1O	25	-18	-4	39*	11	30*
Cc1cc(NC(=O)CCC(=O)N(Cc2ccco2)C(C(=O)NC2CCCC2)c2ccccc2F)no1 (configuration not stated)	8	1	4	-9	-4	-14
O=C(NCc1ccccc1)c1ccc(Cl)c(S(=O)(=O)N2CCCC2)c1	6	2	-1	1	-3	2
Cc1ccc(SCC(=O)OCC(=O)N(C)CC(=O)Nc2ccc(F)cc2)cc1C	52*	1	7	-9	32*	-7
CCC(O)(C#CCN1CCCCC1)CC	1	1	-6	10	-14	3
